Our source for the binding signal values is PMC5700166.

For this test, the target named is T1, GST-Aq-NF-kB (Amphimedon queenslandica, UniProt A9Y5G7 2-389).
T1 sequence: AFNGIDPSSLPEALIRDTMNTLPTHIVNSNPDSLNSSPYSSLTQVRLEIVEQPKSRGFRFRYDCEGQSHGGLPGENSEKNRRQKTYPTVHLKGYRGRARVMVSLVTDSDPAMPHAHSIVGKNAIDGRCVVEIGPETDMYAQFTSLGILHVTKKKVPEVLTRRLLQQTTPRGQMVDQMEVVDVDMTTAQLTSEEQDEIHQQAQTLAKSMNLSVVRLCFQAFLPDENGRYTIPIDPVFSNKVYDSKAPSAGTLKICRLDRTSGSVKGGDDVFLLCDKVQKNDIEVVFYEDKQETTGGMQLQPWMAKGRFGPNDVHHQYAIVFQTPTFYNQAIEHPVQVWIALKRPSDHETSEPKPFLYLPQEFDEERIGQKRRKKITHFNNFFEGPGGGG
In words: protein-binding microarray (PBM); PBM: ~300 nM protein, 6 mM HEPES pH 7.8, 80 mM KCl, 0.5 mM EDTA, 0.5 mM EGTA, 6% glycerol, 35 ng/ul poly-dIdC, 1% milk, 1 h, room temperature; Ap Aiptasia and Nv Nematostella (sea anemones) / Co Capsaspora / Aq Amphimedon (sponge) / Dm Drosophila / Hu human; RHD is the Rel homology domain; high values mean tight binding. The conditions noted are these: dsDNA, one strand shown.
With “CCGATTAACATCAGGAAATTTCATGATGTTAATCGGGTCTTGATTCGCTTGACGCTGCTG”, the binding signal amounted to 1.4 z-score.

The sequence “CCGATTAACATCAAGGAGATTCCTGATGTTAATCGGGTCTTGATTCGCTTGACGCTGCTG” registered a binding signal of 1.73 z-score.

“CCGATTAACATCAGGAAGTTCCATGATGTTAATCGGGTCTTGATTCGCTTGACGCTGCTG”: the binding signal is 1.48 z-score.

“CCGATTAACATCAAACCCTACTGTGATGTTAATCGGGTCTTGATTCGCTTGACGCTGCTG” had a binding signal of 1.19 z-score.

With “CCGATTAACATCAGAATTGCCCATGATGTTAATCGGGTCTTGATTCGCTTGACGCTGCTG”, the binding signal stood at 1.1 z-score.

“CCGATTAACATCACTAAAATTCCTGATGTTAATCGGGTCTTGATTCGCTTGACGCTGCTG” displayed a binding signal of 1.03 z-score.

On to “CCGATTAACATCAGGAGATTCCATGATGTTAATCGGGTCTTGATTCGCTTGACGCTGCTG”, for which the binding signal worked out at 1.66 z-score.

“CCGATTAACATCAGGAATCGCCCTGATGTTAATCGGGTCTTGATTCGCTTGACGCTGCTG” registered a binding signal of 2.28 z-score.

“CCGATTAACATCAGGAAGTGCCCTGATGTTAATCGGGTCTTGATTCGCTTGACGCTGCTG” returned a binding signal of 2.55 z-score.

Turning to “CCGATTAACATCAGGCAATGCCCTGATGTTAATCGGGTCTTGATTCGCTTGACGCTGCTG”, the binding signal was found to be 1.31 z-score.

On to “CCGATTAACATCAGAAATTCCGCTGATGTTAATCGGGTCTTGATTCGCTTGACGCTGCTG”, for which the binding signal was 1.09 z-score.

As for “CCGATTAACATCAGGAATGTCCATGATGTTAATCGGGTCTTGATTCGCTTGACGCTGCTG”, the binding signal is 1.06 z-score.

Turning to “CCGATTAACATCACGGCATTTCCTGATGTTAATCGGGTCTTGATTCGCTTGACGCTGCTG”, the binding signal turned out to be 1.96 z-score.

Regarding “CCGATTAACATCACGGGTTGCCCTGATGTTAATCGGGTCTTGATTCGCTTGACGCTGCTG”, the binding signal came to 1.04 z-score.
